Reference: the supplement of paper PMC8728848
The sample as a whole holds a higher share of the strongest signals than the screen did.

Legend:
Test in all cases: glycan array binding signal (z-score within array); higher = stronger binding
Settings in all cases: glycan notation: IUPAC condensed, linker removed
[1] = target: GlcNAc(b1-2)[GlcNAc(b1-4)]Man(a1-3)[GlcNAc(b1-2)Man(a1-6)]Man(b1-4)GlcNAc(b1-4)GlcNAc
Method in brief: (§1)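 Glycan array data were curated from 3228 arrays in the Consortium for Functional Glycomics database and kept only where the protein sequence was available. Glycan names were converted to IUPAC-condensed notation, and columns mapping to the same glycan were averaged. The binding signal is a within-array Z-score, averaged across arrays of the same protein sequence at different concentrations or buffers and across linkers. Negative Z-scores can be read as non-binding.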

[2] = target: GlcNAc(b1-2)[GlcNAc(b1-4)]Man(a1-3)[GlcNAc(b1-4)][GlcNAc(b1-2)[GlcNAc(b1-6)]Man(a1-6)]Man(b1-4)GlcNAc(b1-4)[Fuc(a1-6)]GlcNAc
Method in brief: as §1

GlcNAc(b1-3)Gal = target: GlcNAc(b1-3)Gal
Method in brief: as §1

[3] = target: GlcNAc(b1-3)Gal(b1-4)GlcNAc(b1-2)[GlcNAc(b1-3)Gal(b1-4)GlcNAc(b1-6)]Man(a1-6)[GlcNAc(b1-3)Gal(b1-4)GlcNAc(b1-2)Man(a1-3)]Man(b1-4)GlcNAc(b1-4)GlcNAc
Method in brief: as §1

[4] = target: GlcNAc(b1-3)Gal(b1-4)GlcNAc(b1-3)Gal(b1-4)GlcNAc(b1-2)Man(a1-3)[GlcNAc(b1-3)Gal(b1-4)GlcNAc(b1-3)Gal(b1-4)GlcNAc(b1-2)Man(a1-6)]Man(b1-4)GlcNAc(b1-4)GlcNAc
Method in brief: as §1

[5] = target: GlcNAc(b1-4)Gal(b1-4)GlcNAc
Method in brief: as §1

[6] = target: GlcNAc(b1-4)GlcNAc(b1-4)GlcNAc
Method in brief: as §1

[7] = target: GlcNAc(b1-6)Gal(b1-4)GlcNAc
Method in brief: as §1

Man(a1-2)Man(a1-3)Man = target: Man(a1-2)Man(a1-3)Man
Method in brief: as §1

[8] = target: Man(a1-2)Man(a1-6)[Man(a1-3)]Man(a1-6)[Man(a1-2)Man(a1-2)Man(a1-3)]Man
Method in brief: as §1

[9] = target: Man(a1-3)[Man(a1-6)]Man(a1-6)[Man(a1-3)]Man
Method in brief: as §1

MurNAc(b1-4)GlcNAc = target: MurNAc(b1-4)GlcNAc
Method in brief: as §1

[10] = target: Neu5Ac(a2-3)Gal(b1-4)GlcNAc(b1-2)[Neu5Ac(a2-3)Gal(b1-4)GlcNAc(b1-4)]Man(a1-3)[GlcNAc(b1-4)][Neu5Ac(a2-3)Gal(b1-4)GlcNAc(b1-4)Man(a1-6)]Man(b1-4)GlcNAc(b1-4)GlcNAc
Method in brief: as §1

[11] = target: Neu5Ac(a2-3)Gal(b1-4)GlcNAc(b1-2)[Neu5Ac(a2-3)Gal(b1-4)GlcNAc(b1-6)]Man(a1-6)[Neu5Ac(a2-3)Gal(b1-4)GlcNAc(b1-2)Man(a1-3)]Man(b1-4)GlcNAc(b1-4)GlcNAc
Method in brief: as §1

[12] = target: Neu5Ac(a2-3)Gal(b1-4)GlcNAc(b1-3)Gal(b1-4)GlcNAc(b1-3)Gal(b1-4)GlcNAc(b1-2)Man(a1-3)[Neu5Ac(a2-3)Gal(b1-4)GlcNAc(b1-3)Gal(b1-4)GlcNAc(b1-3)Gal(b1-4)GlcNAc(b1-2)Man(a1-6)]GalNAc
Method in brief: as §1

[13] = target: Neu5Ac(a2-3)Gal(b1-4)GlcNAc(b1-3)[Neu5Ac(a2-3)Gal(b1-4)GlcNAc(b1-6)]GalNAc
Method in brief: as §1

[14] = target: Neu5Ac(a2-3)Gal(b1-4)[Fuc(a1-3)]GlcNAc(b1-3)Gal(b1-4)[Fuc(a1-3)]GlcNAc(b1-3)Gal(b1-4)[Fuc(a1-3)]GlcNAc
Method in brief: as §1

[15] = target: Neu5Ac(a2-3)Gal(b1-4)[Fuc(a1-3)]GlcNAc(b1-3)GalNAc
Method in brief: as §1

[16] = target: Neu5Ac(a2-3)[GalNAc(b1-4)]Gal(b1-4)GlcNAc
Method in brief: as §1

[17] = target: Neu5Ac(a2-6)Gal(b1-4)GlcNAc(b1-2)Man(a1-6)[GlcNAc(b1-2)Man(a1-3)]Man(b1-4)GlcNAc(b1-4)GlcNAc
Method in brief: as §1

[18] = target: Neu5Ac(a2-6)Gal(b1-4)GlcNAc(b1-3)Gal(b1-4)GlcNAc(b1-3)Gal(b1-4)GlcNAc(b1-2)Man(a1-3)[Neu5Ac(a2-6)Gal(b1-4)GlcNAc(b1-3)Gal(b1-4)GlcNAc(b1-3)Gal(b1-4)GlcNAc(b1-2)Man(a1-6)]GalNAc
Method in brief: as §1

[19] = target: Neu5Ac(a2-6)Gal(b1-4)GlcNAc(b1-3)Gal(b1-4)[Fuc(a1-3)]GlcNAc(b1-3)Gal(b1-4)[Fuc(a1-3)]GlcNAc
Method in brief: as §1

[20] = target: Neu5Ac(a2-8)Neu5Ac(a2-3)Gal(b1-4)Glc
Method in brief: as §1

[21] = target: Neu5Gc(a2-3)Gal(b1-3)[Fuc(a1-4)]GlcNAc
Method in brief: as §1

[22] = target: Neu5Gc(b2-6)Gal(b1-4)GlcNAc
Method in brief: as §1

B1: SP15308C-bot-338-23-338 (Bacteroides ovatus) (protein)
chain: DEWTDEQFKQLISFKTQPGGWGVTDVHVRYANSAKYTYNLPVLVSGSTDNTDDRLVSFSLRDDTLDILNFEKFGNRPELYFRELPQKYYSFPKELTIPAGQSHALLPIEFSLDGLDDSQKWALPLKVCEDANGTYAVNPRKYYRTAVLRPILFNEFSGRFSGSSLLGTMAGESDIKFSSTEIKLNVVTDSIVFFYAGQRTEDYEDRINYKVFLQFTGDKVDSKKDLYKMKIWAENEKLKFNSYSTPTYKVSSEMDATKTYLKHTYIVISDIDFDFVDYTSVPNYEIEYNMKGGLSVSRDLDTRKPDEDQGSDSKWW
- glycan array binding signal (z-score) [1]: -0.931
- glycan array binding signal (z-score) [2]: -0.818
- glycan array binding signal (z-score) (GlcNAc(b1-3)Gal): -0.756
- glycan array binding signal (z-score) [3]: 0.124
- glycan array binding signal (z-score) [4]: 2.87
- glycan array binding signal (z-score) [5]: -0.205
- glycan array binding signal (z-score) [6]: -0.098
- glycan array binding signal (z-score) [7]: -0.182
- glycan array binding signal (z-score) (Man(a1-2)Man(a1-3)Man): 0.722
- glycan array binding signal (z-score) [8]: -0.109
- glycan array binding signal (z-score) [9]: 0.294
- glycan array binding signal (z-score) (MurNAc(b1-4)GlcNAc): -0.64
- glycan array binding signal (z-score) [10]: -0.025
- glycan array binding signal (z-score) [11]: 0.382
- glycan array binding signal (z-score) [12]: 0.621
- glycan array binding signal (z-score) [13]: -0.252
- glycan array binding signal (z-score) [14]: -0.739
- glycan array binding signal (z-score) [15]: 3.23
- glycan array binding signal (z-score) [16]: -0.753
- glycan array binding signal (z-score) [17]: -0.62
- glycan array binding signal (z-score) [18]: 2.46
- glycan array binding signal (z-score) [19]: -0.639
- glycan array binding signal (z-score) [20]: -0.032
- glycan array binding signal (z-score) [21]: 0.492
- glycan array binding signal (z-score) [22]: 0.812
